# eIF4H FP inh: human eIF4H binding inhibitors, primary screen, translation initiation inhibitor project, biochemical, uHTS, fluorescence polarization | Eukaryotic translation initiation factor 4H (Homo sapiens), Q15056 | eIF4H fluorescence polarization binding assay | inhibition, % at 35 µM | 290,000 compounds, 0.94% hits | AID 2012, 2009;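 further: calls also rest on retests at 20 µM and on dose response follow-up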
# Efflux pump inh: inhibitors of Candida efflux pumps in yeast, primary screen, S. cerevisiae, Nile Red, multiplex; S. cerevisiae Candida pump triplex; inhibition, % at 10 µM; 330,000 compounds, 0.44% hits;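 active means plate passing quality check with inhibition over a set limit, or well fluorescence over plate mean plus 4 SD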;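 further: Nile Red retained in pooled yeast measured as flow cytometry median fluorescence; 0% = buffer negative control and 100% = Enniatin B positive control; higher means more Nile Red kept so more efflux inhibition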
# ALR H2O2 inh: inhibitors of human ALR sulfhydryl oxidase, primary screen, biochemical, H2O2 detection, HRP-luminol luminescence, single point; 290,000 compounds, 3.8% hits; inhibition, % (test concentration not listed); FAD-linked sulfhydryl oxidase ALR (Homo sapiens), P55789; purified ALR, DTT oxidation;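 active means mean replicate inhibition above about 79%, with every replicate also reaching it, limit read from the data; inconclusive means only one of the two criteria met; inactive means mean below limit and not every replicate reaching it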
# PABP polyA inh: PABP poly(A) RNA binding inhibitors, primary screen, biochemical, fluorescence polarization, uHTS | Polyadenylate-binding protein 1 (Homo sapiens), P11940 | inhibition, % at 35 µM | 290,000 compounds, 1% hits | AID 2014, 2009;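 further: calls also rest on retests at 20 µM and on dose response follow-up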
# Target sequence (P11940 whole entry, looked up): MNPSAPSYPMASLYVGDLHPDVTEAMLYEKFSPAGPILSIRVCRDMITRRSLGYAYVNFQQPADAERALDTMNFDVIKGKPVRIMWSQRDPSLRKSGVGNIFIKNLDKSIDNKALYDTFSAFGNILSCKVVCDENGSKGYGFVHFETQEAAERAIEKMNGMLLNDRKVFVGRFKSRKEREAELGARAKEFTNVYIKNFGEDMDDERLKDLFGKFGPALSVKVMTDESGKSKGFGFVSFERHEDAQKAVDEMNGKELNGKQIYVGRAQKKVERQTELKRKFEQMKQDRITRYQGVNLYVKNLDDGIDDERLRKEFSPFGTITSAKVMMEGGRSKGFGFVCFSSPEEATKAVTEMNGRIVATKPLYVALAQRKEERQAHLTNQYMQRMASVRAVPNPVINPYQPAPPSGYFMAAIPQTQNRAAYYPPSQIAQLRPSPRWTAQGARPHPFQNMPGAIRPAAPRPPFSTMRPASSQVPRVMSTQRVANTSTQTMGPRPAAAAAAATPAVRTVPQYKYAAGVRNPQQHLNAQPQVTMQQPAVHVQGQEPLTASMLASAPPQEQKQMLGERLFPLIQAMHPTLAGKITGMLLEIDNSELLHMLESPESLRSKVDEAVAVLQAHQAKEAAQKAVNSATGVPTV
# UBC9 SUMO inh: inhibitors of in vitro SUMOylation cascade, primary screen, biochemical, HTRF, uHTS | HTRF SUMOylation assay, SAE1/SAE2 + UBC9 | inhibition, % at 35 µM | 290,000 compounds, 0.36% hits | AID 2006, 2009; in the data active means inhibition above about 50%, passing the limit was not always enough; inconclusive means no clear call, values can overlap the other calls
# PABP1 MLLE inh: inhibitors of PABP1 MLLE–PAM2 peptide binding, primary screen, biochemical, fluorescence polarization, FITC-PAM2, GST-MLLE | Polyadenylate-binding protein 1 (Homo sapiens), P11940 | inhibition, % at 20 µM | 360,000 compounds, 0.36% hits | AID 588489, 2011; in the data active means inhibition above about 35%, passing the limit was not always enough;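 further: plate controls were DMSO wells with GST-MLLE for no effect and wells lacking GST-MLLE protein for full effect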
# * = called active by the depositor; u = inconclusive; x = no result shown; + = active, no number. In the library only some 4.7% were active in any assay of this set; here they are far more common. Unless noted, how the calls were made is not given here.
SMILES,eIF4H FP inh,Efflux pump inh,ALR H2O2 inh,PABP polyA inh,UBC9 SUMO inh,PABP1 MLLE inh
C/C(N)=C(/C#N)C(=O)COC(=O)c1cc2c(s1)CCC(C)C2 (stereo not given),8,0,96*,3,-3,4
O=C(c1cc(O)c(O)c([N+](=O)[O-])c1)c1ccccc1F,x,0,98*,x,x,-5
COc1ccc(CCNC(=O)c2[nH]c(C)c(C(C)=O)c2C)cc1OC,-7,0,-3,-10,-2,0
COc1ccc(Cl)cc1NC(=O)CN(C)CC(=O)Nc1ccc(C)cc1Br,4,0,x,4,-7,1
COc1ccc(C2C3=C(CCCC3=O)Nc3c(-c4ccccc4)c(C)nn32)cc1 (stereo not given),0,0,13,5,51*,6
O=C1Nc2ccccc2SC(c2ccccc2)C1O (stereo not given),u,0,-2,50*,6,-3
CCN(CC(=O)Nc1cc(Cl)ccc1C)C(=O)CCS(=O)(=O)c1ccc(C)cc1,x,0,2,x,x,-43
COc1ccc(S(=O)(=O)N2CCN(C(=O)Nc3ccccc3OC)CC2)cc1,5,0,-18,-2,-7,9
C[C@H](CO)N1C[C@H](C)[C@@H](CN(C)C(=O)Nc2ccc(C(F)(F)F)cc2)Oc2c(NS(=O)(=O)c3ccccc3)cccc2C1=O,x,0,2,x,x,1
O=C(c1ccc(CS(=O)Cc2ccccc2Cl)o1)N1CCN(c2ccccn2)CC1 (stereo not given),-6,0,99*,1,-6,-5
O=C(Nc1ccccc1C(=O)O)c1cncc(Br)c1,0.6*,0,49,52,0,-111
NNc1nc2sc3c(c2c(=O)[nH]1)CCc1ccccc1-3,101*,0,0,+,1,-16
O=C(CSc1c2c(nc3ccccc13)CCC2)N1CCCC1,1,0,98*,6,3,5
COc1ccc(-c2cc(=O)oc3c(O)c(O)ccc23)cc1,4,0,99*,8,-6,9
COc1ccc(C(=S)N2CCN(c3ccccc3C)CC2)cc1,-6,0,-9,1,13,42*
Cc1n[nH]c(C)c1S(=O)(=O)N(CC(=O)NC1CCCC1)c1ccc(C(C)C)cc1,-5,0,81*,-6,10,4
COc1cc(C(=O)Nc2ccc(C)cn2)ccc1OCC(=O)N1CCOCC1,x,0,18,x,x,1
Cc1cccc(NC(=O)CN(C2=NC3CS(=O)(=O)CC3S2)c2ccccc2F)c1 (stereo not given),-8,0,99*,-17,24,10
COc1ccc(CN(Cc2ccc(C(=O)O)cc2)C(=S)Nc2cccc(C)c2)cc1OC,-4,0,-21,10,10,-34
Cc1c(NC(=O)c2cc(-n3cnnc3)ccc2Cl)cccc1-c1nc2ccccc2s1,2,0,88*,-4,8,-39
OCC[C@@H]1C[C@H](O)[C@@H](O)[C@@]2(OCCc3cc(Cl)ccc32)O1,x,x,x,x,x,10
CC(=O)NCc1ccc(S(=O)(=O)N/N=C/c2ccc(Br)cc2)cc1,-8,0,7,-8,8,-36
C/C(=N\NC(=O)CSc1nc2ccccc2o1)c1ccc(O)cc1,0,0,99*,10,11,-10
CCCN1/C(=C2/SC(=S)N(CC)C2=O)C=Cc2ccccc21,0,0,11,5,-16,-6
COc1cccc(/C=C2\SC(=O)N(CC(=O)NC3C=CS(=O)(=O)C3)C2=O)c1 (stereo not given),10,0,42,2,6,41*
SMILES,eIF4H FP inh,Efflux pump inh,ALR H2O2 inh,PABP polyA inh,UBC9 SUMO inh,PABP1 MLLE inh
Cc1nc2cc(NC(=O)N3CCN(c4ccccn4)CC3)ccc2o1,-6,0,-1,-9,6,-1
CCOc1cc(-c2cc(-c3ccccc3)nc(N)c2C#N)ccc1O,-6,0,95*,-2,23,-95
COC(=O)c1ccc(C(=O)N2CCCC(Nc3ccc(C(C)C)cc3)C2)cc1 (stereo not given),-7,0,98*,-1,-9,5
O=C(CCc1ccc(O)cc1)c1c(O)cc(O)cc1O[C@@H]1O[C@H](CO)[C@@H](O)[C@H](O)[C@H]1O,10,0,81*,2,6,-3
COc1ccc(-n2c(NC(=O)c3ccc(Br)o3)c(C#N)c3nc4ccccc4nc32)cc1,21,x,x,7,x,x
Nc1cc(=O)[nH]c(SCc2csc(-c3ccccc3)n2)n1,-4,0,99*,6,-7,0
COc1ccc(NS(=O)(=O)c2cccc(C(=O)O)c2)cc1S(=O)(=O)N1CCCCC1,x,0,x,x,x,-4
CCOc1ccc(OCCC(=O)N(CCOC)c2c(N)n(Cc3ccccc3)c(=O)[nH]c2=O)cc1,x,x,x,x,x,1
Cn1c(C2CCCCC2)nc2ccccc21,0,0,-1,8,-5,-15
COc1ccc(CCNC(=O)CS(=O)Cc2nc(-c3cccs3)oc2C)cc1OC (stereo not given),-3,0,99*,9,-8,14
O=C1N(c2ccc(Cl)c(Cl)c2)CN(Cc2ccccc2)CN1n1cnnc1,-9,0,-7,0,61*,16
CC(C)(C)c1ccc(/C=N/NC(=S)Nc2cccnc2)cc1,-10,0,2,-3,6,x
Nc1nc(-c2c[nH]c3ccccc23)cs1,4,0,87*,36,7,-5
C#CCOc1ccccc1CNc1ccccc1,-3,0,98*,-4,-15,2
CC(C)C(c1nnnn1C1CCCC1)N1CCCc2ccccc21 (stereo not given),0,0,25,3,-2,11
COc1ccc(C(=O)OCC(=O)c2ccc(F)cc2)cc1OC,x,0,-1,x,x,1
Cc1coc2c1C(=O)C(=O)c1c-2ccc2c1CCCC2(C)C,64*,0,5,51*,39,11
COc1cc(NC(=O)CN(c2ccc(C)cc2)S(=O)(=O)c2c(C)n[nH]c2C)cc(OC)c1,0,0,3,-6,-30,1
COc1cc(/C=N/Nc2ccc(Cl)nn2)cc(OC)c1O,5,0,95*,17,4,4
COC(=O)c1ccc(NC(=O)CSc2nn3c(=O)c(C)nnc3s2)cc1,3,0,93*,-15,14,21
COCCN(Cc1ccc(OC)cc1)c1c(C)nc2ccc(C(=O)Nc3ccc(NC(C)=O)cc3)cn12,x,x,x,x,x,8
COc1ccc(/C=C/C(=O)OCC(=O)NC2CCCC2)c(OC)c1,x,0,-2,x,x,-3
Cc1ccc(S(=O)(=O)CCC(=O)Nc2cccc(C)c2)cc1,-5,0,-21,-4,-2,-14
CC1CN(C(=O)c2ccc(COc3ccc(C(C)C)cc3)o2)CC(C)O1 (stereo not given),7,0,2,5,-11,-2
O=C(NC(=S)N1CCOCC1)c1cn(-c2ccccc2)nc1-c1ccc(F)cc1,x,0,x,x,x,-11
Cc1ccc(S(=O)(=O)Nc2ccc3c(c2)OCCO3)cc1,2,0,x,-8,2,-12
COCCn1c(N)c(C(=O)NCC2CCCO2)c2nc3ccccc3nc21 (stereo not given),10,0,22,4,91*,4
Cc1ccc(NC(=O)CSc2nc(N)c(-c3ccccc3)c(=O)[nH]2)cc1Cl,-6,0,98*,-19,25,17
CSc1ccc(S(=O)(=O)N2CCC(C(=O)NCC3CCCO3)CC2)cc1 (stereo not given),3,0,-85,28,14,-87

# High-throughput results (PubChem BioAssay)
